# Among all 69,000 compounds or so, about 1,000 (1.4%) showed an effect of 50% or more. The entries come from a sample that favours strong results as a whole.
# Tested on: Leishmania donovani
# Assay: Leishmania intramacrophage assay
# Assay type: functional, organism-based
# Set-up: scale not given: in the data most compounds retested in dose-response had high values
smiles,measurement,setting,value
O=C(OCC1CCN(c2ccccc2)C1)c1cscn1 (configuration not stated),Percent Effect,"30.3 µM, […]",51.5%
O=C(OCC1CCCN(C(=O)c2ccccc2)C1)c1cscn1 (configuration not stated),Percent Effect,"30.3 µM, […]",-48.09%
COCc1nc(C(=O)OCC2CCN(c3ccccc3)C2)cs1 (configuration not stated),Percent Effect,"30.3 µM, […]",-78.1%
COc1cc(C(=O)N(Cc2ccc(F)cc2)C2CC2)cc2c1OCCO2,Percent Effect,"30 µM, 30.03 µM",14.84%
CCCNC(=O)N1CCc2ccc(S(=O)(=O)N3CCOCC3)cc2C1,Percent Effect,"30.3 µM, […]",11.75%
CC1=C(CCN2CC[C@@H](N3CCC(O)CC3)[C@H](O)C2)C(C)(C)CCC1,Percent Effect,"30.3 µM, […]",56.28%
CC1=C(CCN2CCCC(O)C2)C(C)(C)CCC1 (configuration not stated),Percent Effect,"30.3 µM, […]",25.33%
CC1=C(CCN2C[C@H](O)[C@@H](N3CCOCC3)C2)C(C)(C)CCC1,Percent Effect,"30.3 µM, […]",-12.68%
Cc1ccc(N(Cc2ccco2)C(=O)CC2=NN(C)C(=O)C2)cc1,Percent Effect,"30.3 µM, […]",6.943%
CCN1CCCC(O)(c2nc(C)c(CCOc3ccc(F)cc3)s2)CC1 (configuration not stated),Percent Effect,"30.3 µM, […]",11.02%
COc1ccc(OCc2sc(C3(O)CCCNCC3)nc2C)cc1.Cl (configuration not stated),Percent Effect,"30 µM, 30.03 µM",9.769%
Cc1nc(C2(O)CCCNCC2)sc1CCOc1ccccc1.Cl (configuration not stated),Percent Effect,"30.3 µM, […]",4.476%
CCCN1CCCC(O)(c2nc(C)c(COc3ccccc3)s2)CC1 (configuration not stated),Percent Effect,"30.3 µM, […]",-5.482%
CC(=O)NCc1nc(CCOc2ccc(Cl)cc2)no1,Percent Effect,"30.3 µM, […]",7.139%
COc1ccc(OCCc2sc(C3(O)CCCNCC3)nc2C)cc1.Cl (configuration not stated),Percent Effect,"30 µM, 30.03 µM",10.27%
Cc1nc(C2(O)CCCNCC2)sc1CCOc1ccc(Cl)cc1.Cl (configuration not stated),Percent Effect,"30 µM, 30.03 µM",92.94%
CC(C)(C)c1ncc(C(=O)NCCNS(C)(=O)=O)s1,Percent Effect,30 µM,20.12%
CCOc1ccccc1C(CC(=O)Nc1ccc(C)cn1)NC(C)=O (configuration not stated),Percent Effect,"30 µM, 30.03 µM",34.79%
COc1ccc2c(ccn2CCC(=O)Nc2n[nH]c(CC(C)C)n2)c1,Percent Effect,"30.3 µM, […]",-2.003%
COc1cccc(CCC(=O)N2CCCC(n3cc(C)cn3)C2)c1 (configuration not stated),Percent Effect,"30 µM, 30.03 µM",9.343%
Cc1cc(C(=O)N2CCCC2c2noc(C)n2)[nH]n1 (configuration not stated),Percent Effect,"30.3 µM, […]",-9.431%
Cc1nc(C)c(C(=O)N2CCC(O)(Cn3ccc4ccncc43)CC2)s1,Percent Effect,"30.3 µM, […]",-5.567%
O=C(Nc1cccc(CN2CCOC2=O)c1)N1CCCC1,Percent Effect,"30.3 µM, […]",-5.143%
Cc1noc(C)c1C(=O)N(C)Cc1nc(-c2ccccn2)no1,Percent Effect,"30 µM, 30.03 µM",21.79%
Cc1noc(C(C)C)c1C(=O)NCCN1CCCCCC1=O,Percent Effect,"30 µM, 30.03 µM",20.26%
O=C1CCC(C(=O)NCCOc2cccc(Cl)c2Cl)CN1 (configuration not stated),Percent Effect,"30.3 µM, […]",18.68%
CN(C)[C@H]1CCCCN(C(=O)c2cccc(-c3cccc(F)c3)c2)C1,Percent Effect,"30.3 µM, […]",60.02%
CN(C)C1CCCN(C(=O)c2cccc(-c3ncc[nH]3)c2)CC1 (configuration not stated),Percent Effect,"30.3 µM, […]",21.12%
CN(C)[C@H]1CCCCN(C(=O)c2cccc(N3CCS(=O)(=O)CC3)c2)C1,Percent Effect,"30.3 µM, […]",-11.54%
Cc1ncc(CNC(CCO)C2CCCCC2)s1 (configuration not stated),Percent Effect,"30.3 µM, […]",-3.67%
Cc1nc(CN2C(=O)C[C@@H]3[C@@H]2CCN3S(C)(=O)=O)cs1,Percent Effect,"30.3 µM, […]",-12.74%
Cc1nnc([C@@H]2C[C@H]3CN(C(=O)C4CC4)C[C@H]3O2)[nH]1,Percent Effect,"30.3 µM, […]",15.1%
Cc1cccc(C(C(=O)NC(C)(C)CN2CCCC2)N(C)C)c1 (configuration not stated),Percent Effect,"30.3 µM, […]",64.22%
Cc1ccc(C(C(=O)NC(C)(C)CN2CCCC2)N(C)C)cc1 (configuration not stated),Percent Effect,"30.3 µM, […]",-34.55%
Cc1cccc(C(C(=O)NC(C)(C)CN2CCOCC2)N(C)C)c1 (configuration not stated),Percent Effect,"30.3 µM, […]",-45.9%
CCN(Cc1ccc2c(c1)OCO2)C(=O)NC(C)Cn1cccn1 (configuration not stated),Percent Effect,"30 µM, 30.03 µM",-8.819%
O=C1CCC(c2ccc(Cl)cc2)=NN1CN1CCCCCC1,Percent Effect,"30.3 µM, […]",-2.466%
O=C1CCC(c2ccccc2)=NN1CN1CCCCCC1,Percent Effect,"30.3 µM, […]",54.14%
O=C1CCC(c2ccc(Cl)cc2)=NN1CN1CCSCC1,Percent Effect,"30.3 µM, […]",35.07%
Cc1cc2ccccc2n1CCC(=O)NCCCc1nnc(N)s1,Percent Effect,"30.3 µM, […]",18.88%
Cc1cc(C(F)F)nn1C(C)C(=O)NCc1ncc[nH]1 (configuration not stated),Percent Effect,"30.3 µM, […]",43.47%
Cc1nn(C)c(C)c1CN1CCCC(c2ccc(C(=O)O)cc2)C1 (configuration not stated),Percent Effect,"30.3 µM, […]",20.41%
CCn1nc(C)c(CN2CCC(c3ccc(C(=O)O)cc3)C2)c1C (configuration not stated),Percent Effect,"30.3 µM, […]",54.96%
CCn1nc(C)c(CN2CCCC(c3ccc(C(=O)O)cc3)C2)c1C (configuration not stated),Percent Effect,"30.3 µM, […]",17.25%
CCS(=O)(=O)CCN(C)Cc1cc(C)ccc1OC,Percent Effect,"30.3 µM, […]",6.115%
CC(=O)NCC(=O)N1CCN(CCN(C)C)c2ncccc2C1.O=C(O)C(F)(F)F.O=C(O)C(F)(F)F,Percent Effect,"30.3 µM, […]",27.08%
COCC(=O)NC[C@@]1(COc2cccnc2)C[C@@H](O)[C@@H](O)C1.Cl,Percent Effect,"30.3 µM, […]",-3.857%
COC(=O)c1cccc(S(=O)(=O)NC(=O)COC2CCCC2)c1,Percent Effect,30 µM,-0.3864%
c1cnc(N2CCN(Cn3nccc3-c3cccnc3)CC2)nc1,Percent Effect,"30.3 µM, […]",61.02%
c1cncc(-c2ccnn2CN2CCOCC2)c1,Percent Effect,"30.3 µM, […]",-9.601%
CC(C)(C)CCN1CCN(Cn2nccc2-c2cccnc2)CC1,Percent Effect,"30.3 µM, […]",14.91%
Clc1ccc(CN2CCN(Cn3nccc3-c3cccnc3)CC2)s1,Percent Effect,"30.3 µM, […]",56.59%

# From ChEMBL document CHEMBL3988442, “University of Dundee, Small-Polar-MMV Screening Library” (2021)
